# Results published in PubChem BioAssay (NCATS).
# “And” between values parts separate entries of the source, which are not always exact repeats. Equal entries are not always repeated. Records with an inconclusive call do not appear. Entries that show only a call come without a potency. Unmarked numbers belong to inactive results. The source made the active and inactive calls. Calls follow the shape of the dose curve; as a rule, active = well fitted curve in the direction sought with a large enough effect; inconclusive = small, poorly fitted or top-dose-only effect, or another doubt; inactive = no such curve, though single readings can be large; an effect the other way counts as inactive or inconclusive.
# How the values were obtained:
# [1] = biological target: Cytochrome P450 3A7 (Homo sapiens) (UniProt P24462); assay: Cytochrome P450 family 3 subfamily A member 7 (CYP3A7) small molecule antagonists: luciferase biochemical qHTS assay (AID 1963596); conditions: P450-Glo CYP3A7 enzyme luminescence, 1 h; series mostly up to 57.4 µM; also: nearly all actives have a fitted effect of over 40% in size
# Summary of the method: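 Biochemical CYP3A7 activity measured with P450-Glo system: luciferin formed from proluciferin substrate in NADPH-driven reaction (1 h, room temperature) after 10 min compound preincubation. Signal in relative luminescence units.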
# [2] = Viability qHTS for spleen associated tyrosine kinase inhibitor (SYKi) naive MV4-11 cells (AID 1963823); conditions: MV4-11 AML viability, CellTiter-Glo luminescence, 72 h; series mostly up to 45 µM; also: nearly all actives have a fitted effect of over 40% in size; also: potency is read from the fitted curve at half-maximal effect
# Summary of the method: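 CellTiter-Glo luminescence, 10 min room-temperature incubation, gave viability. Cells: naive MV4-11 (500/well), treated 72 hr at 37 C, 5% CO2.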
# [3] = Viability qHTS for spleen associated tyrosine kinase inhibitor (SYKi) drug resistant MV4-11 cells (AID 1963824); conditions: SYKi-resistant MV4-11 viability, CellTiter-Glo, 72 h; series mostly up to 45 µM; also: nearly all actives have a fitted effect of over 35% in size; also: potency is read from the fitted curve at half-maximal effect
# Summary of the method: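 CellTiter-Glo luminescence, read 10 min after reagent addition, reports viability after a 72 hr compound exposure. Cells are an MV4-11 line made resistant to SYK inhibition, seeded at 500 per well onto compound-containing plates.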
# [4] = Cellular viability qHTS for adrenocortical cancer (ACC) cell line SW-13 (AID 1963989); conditions: SW-13 ACC cells viability, CellTiter-Glo, 48 h; activity (max response): stronger effect = lower value; also: nearly all actives have a fitted effect of over 65% in size; also: potency is read from the fitted curve at half-maximal effect;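 as to activity (max response): cells grown in serum-free medium with ITS supplement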
# Summary of the method: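 Here, serum-free SW-13 cultures were dosed up to 46 uM. Following 48 h, ATP-dependent luminescence (CellTiter-Glo) reported viable cells, and logistic modeling produced IC50 values.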
# [5] = Cellular viability qHTS for adrenocortical cancer (ACC) cell line NCI-H295R (AID 1963990); conditions: CellTiter-Glo ATP luminescence, 48 h; series mostly up to 46.1 µM; also: nearly all actives have a fitted effect of over 60% in size; also: potency is read from the fitted curve at half-maximal effect
# Summary of the method: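 Viability of NCI-H295R after 48 h of treatment (final up to 46 uM) measured through cellular ATP luminescence.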
# Sequence of Cytochrome P450 3A7 (Homo sapiens) (P24462 whole entry, looked up): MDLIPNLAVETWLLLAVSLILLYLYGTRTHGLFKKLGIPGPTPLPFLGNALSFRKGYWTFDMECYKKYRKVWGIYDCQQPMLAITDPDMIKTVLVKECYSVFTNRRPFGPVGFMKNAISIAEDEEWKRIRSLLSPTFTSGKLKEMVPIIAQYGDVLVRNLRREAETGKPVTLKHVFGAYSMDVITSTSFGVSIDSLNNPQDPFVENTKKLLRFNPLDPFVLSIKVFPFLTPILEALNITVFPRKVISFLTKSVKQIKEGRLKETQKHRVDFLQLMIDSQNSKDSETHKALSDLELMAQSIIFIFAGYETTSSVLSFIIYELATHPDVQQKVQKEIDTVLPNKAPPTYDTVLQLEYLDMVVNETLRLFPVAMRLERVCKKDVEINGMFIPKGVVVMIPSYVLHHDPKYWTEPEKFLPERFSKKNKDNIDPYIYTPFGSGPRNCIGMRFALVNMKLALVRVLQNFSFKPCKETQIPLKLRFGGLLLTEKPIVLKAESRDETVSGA
SMILES,Potency [1],Potency [2],Potency [3],activity (max response) [4],Potency [5],Potency [4],"activity change, negative = inhibition [1]",viability (% of control) [2],"viability, % of control [3]","activity change, negative = viability loss [5]"
CN(C)CC[C@@H](c1ccc(Br)cc1)c1ccccn1,inactive,inactive,inactive,2.25%,inactive,–,–,–,–,–
COC(=O)Nc1nc2ccc(C(=O)C3CC3)cc2[nH]1,inactive,1060 nM (active),750 nM (active),–,461 nM (active),731 nM (active),–,–,–,–
O=C(O)c1cc(-c2ccccc2)nc2ccccc12,inactive,inactive,inactive,10.7%,inactive,–,–,–,–,–
NCCCNCCSP(=O)(O)O,–,–,–,1.65%,–,–,11.1% [at 11.5 µM],79.8% [at 9.25 µM],105% [at 9.25 µM],0.548% [at 9.17 µM]
CN(C)CC/C=C1/c2ccccc2COc2ccc(CC(=O)O)cc21,inactive,inactive,inactive,1.77% and 7.73%,inactive,–,–,–,–,–
O=C(O)CP(=O)(O)O,inactive,inactive,inactive,1.41%,inactive,–,–,–,–,–
COc1ccc(CN(CCN(C)C)c2ncccn2)cc1,inactive,inactive,inactive,-7.84%,inactive,–,–,–,–,–
COC(=O)/C=C(/C)N,inactive,16800 nM (active),inactive,13.3%,inactive,–,–,–,–,–
C#CC(C)(CC)OC(=O)c1ccccc1C(=O)O (stereo not given),inactive,inactive,inactive,8.16%,inactive,–,–,–,–,–
O=c1[nH]c2ccccc2c(=O)n1CCCl,inactive,inactive,inactive,10.7%,inactive,–,–,–,–,–
C[C@H]1C[C@H](O)c2ccsc2S1(=O)=O,inactive,inactive,inactive,10.4%,inactive,–,–,–,–,–
